Records with an inconclusive call do not appear. Unmarked numbers belong to inactive results. Calls of active or inactive are those of the source. The call rests on the fitted dose curve; in most records, active means well fitted cell-killing curve with a large enough effect in the repeat runs; inconclusive means weak or mixed curves, or effect the other way; inactive means flat fitted curve, though single readings scatter.
Assay: qHTS assay to identify small molecule agonists of the estrogen receptor beta (ER-beta) signaling pathway - cell viability counter screen (AID 1259380); further: nearly all actives have a fitted effect of over 30% in size
Settings: ER-beta-bla HEK293T viability, CellTiter-Glo luminescence, 16 h; series mostly up to 92.4 µM; activity change, negative = cytotoxicity: at the top concentration
From the text: National Center for Advancing Translational Sciences [NCATS]
NIH Chemical Genomics Center [NCGC]
U.S. Environmental Protection Agency [EPA]
National Institutes of Environmental Health Sciences [NIEHS]
National Toxicology Program [NTP]
U.S. Food and Drug Administration [FDA]
Estrogen receptor (ER), a nuclear hormone receptor, plays an important role in development, metabolic homeostasis and reproduction. Two subtypes of ER, ER-alpha and ER-beta, have similar expression patterns with some uniqueness in both types. Endocrine disrupting chemicals (EDCs) and their interactions with steroid hormone receptors like ER causes disruption of normal endocrine function. To identify the compounds that activate ER signaling, an ER beta-UAS-bla GripTite cell line (Life Technologies, Madison, WI, USA) containing a beta-lactamase reporter gene under the control of an UAS response element was used to screen Tox21 10K compound library. The cytotoxicity of the Tox21 compound library against the ER-beta-bla cell line was tested in parallel by measuring the cell viability using CellTiter-Glo assay in the same wells.
Tox21 Assay Protocol Summary:
ER-beta-UAS-bla HEK293T cells were dispensed at 2,000 cells/5 uL of assay medium containing 2% charcoal stripped FBS per well into black wall/clear-bottom 1536-well plates using a Multidrop Combi (ThermoFisher Scientific, Waltham, MA) dispenser. After the assay plates were incubated at a 37C and 5% CO2 for 6 hr, 23 nL of compounds dissolved in DMSO, positive controls or DMSO only was transferred to the assay plate by a Pintool station (Kalypsys, San Diego, CA). The plates were incubated at 37C and 5% CO2 for 16 hr. Then 1 uL of LiveBLAzerTM B/G FRET substrate was added using a BioRAPTR FRD (Flying Reagent Dispenser, Aurora Discovery, San Diego, CA) and then the plates were incubated at room temperature for 2 hours, and fluorescence intensity was measured by an Envision plate reader (PerkinElmer, Shelton, CT). For cell viability readout that measures cytotoxicity, 4 uL/well of CellTiter-Glo reagent was added into the assay plates using a FRD. After 30 min incubation at room temperature, the luminescence intensity in the plates was measured using a ViewLux (PerkinElmer) plate reader.
On the % scale 0 is the no-effect control and ±100 the full control effect; potency means the concentration at half of the fitted maximal effect.

SMILES | activity change, negative = cytotoxicity | Potency
C[C@H](CN1CCOCC1)C(C(=O)N1CCCC1)(c1ccccc1)c1ccccc1 | -13.3% | –
CCCOC(=O)c1cncn1C(C)c1ccccc1 (stereo not given) | 2.73% [at 42.5 µM] | –
COP(=O)(OC)O/C(C)=C/C(=O)N(C)C | 12.3% | –
O=C(Cl)c1ccccc1 | 4.75% | –
CCCCCCCCSC(=O)Oc1cc(Cl)nnc1-c1ccccc1 | -3.92% | –
O=C(Cl)/C=C/C(=O)Cl | 4.93% | –
C(COCC1CO1)OCC1CO1 (stereo not given) | 3.38% | –
C#CCOC(=O)/C=C(C)/C=C/CC(C)CCCC(C)C (stereo not given) | 6.69% | –
CCN[C@H](C)Cc1cccc(C(F)(F)F)c1 | -8.99% | –
CCOP(=S)(OCC)Oc1ccc(Cl)cc1Cl | -1.24% | –
BrCCc1ccccc1 | 1.02% | –
Cc1cc(OC(=O)N(C)C)nn1C(=O)N(C)C | 4.46% | –
CCN1CCCC1CNC(=O)C(O)(c1ccccc1)c1ccccc1 (stereo not given) | -9.78% [at 42.5 µM] | –
CCCCS(=O)(=O)Cl | -1.74% | –
O=c1[nH]c2ccccc2n1C1CCNCC1 | 12.6% [at 42.5 µM] | –
CCC(=O)OC1(c2ccccc2)CCN(C)CC1 | -1.34% | –
CC(C)C(C)(N)C#N (stereo not given) | 2.72% | –
C/C(=N\NC(=O)Nc1cc(F)cc(F)c1)c1ncccc1C(=O)O | – | inactive
CC(Cc1ccccc1)NCCCCl (stereo not given) | -0.547% [at 42.5 µM] | –
c1ccc2c(c1)CCNC2 | -1.73% | –

SMILES | activity change, negative = cytotoxicity | Potency
COc1ccc(CN2CCNCC2)c(OC)c1OC | 6.84% [at 42.5 µM] | –
COP(=O)(O)OC | -0.605% | –
CON(C)C(=O)Nc1ccc(Br)cc1 | -5.69% | –
O=C(O)c1c(Cl)ccc2cc(Cl)cnc12 | 3.17% | –
CCN(CC)C1CCCCC1 | -1.63% | –
O=C(O)C(F)(F)C(F)(F)C(F)(F)C(F)(F)C(F)(F)C(F)(F)F | – | 54.5 µM (active)
BrCc1ccc(Br)cc1 | 1.33% | –
Cc1ccc2c(c1)C1CN(C)CCC1N2 (stereo not given) | -1.6% [at 19 µM] | –
CC1=C2[C@H]3OC(=O)[C@@H](C)[C@@H]3CC[C@@]2(C)C=CC1=O | 4.99% [at 42.5 µM] | –
C[C@@H](N)[C@@H](O)c1ccccc1 | 3.16% [at 42.5 µM] | –
O=C(Cl)C(Cl)(Cl)Cl | 1.85% | –
CN(C)C(=O)Oc1cc(OC(=O)N(C)C)cc(C(O)CNC(C)(C)C)c1 (stereo not given) | 3.35% [at 42.5 µM] | –
CCCN1CCC[C@@H]2Cc3[nH]ncc3C[C@H]21 | -0.525% [at 42.5 µM] | –
CC(Cc1ccccc1)NCCn1cnc2c1c(=O)n(C)c(=O)n2C (stereo not given) | 3.56% | –
O=c1[nH]c2ccccc2o1 | -3.09% | –
[P]#[In] | 8.77% | –
CCCC(C)(COC(N)=O)COC(N)=O | 0.0616% | –
O=C(NC(O)C(Cl)(Cl)Cl)NC(O)C(Cl)(Cl)Cl (stereo not given) | 9.13% [at 42.5 µM] | –
C[N+]1(C)CCCCC1 | 2.64% | –
O=C(Cl)C(Cl)Cl | 1.12% | –
